# Screening results deposited in PubChem by National Center for Advancing Translational Sciences (NCATS).
# AMA1 RON2 block: qHTS for Inhibitors of AMA1-RON; Towards Development of Antimalarial Drug Lead: Primary Screen; AID 720542, 2013; Potency, µM (highest dose often 58.2 µM), without a hit: at the highest dose activity change, negative = inhibition, actives largely listed as inhibitors; actives 0.2% (n = 360,000); AlphaScreen AMA1-biotinylated RON2 peptide binding;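 note: potency is the fitted concentration of half-maximal effect; 0% = vehicle wells and -100% = peptide control; nearly all actives have a fitted effect of over 45% in size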
#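 AMA1 (3D7) with his tag at 25 nM final met compounds first, then biotinylated RON2 peptide at 25 nM; detection used donor plus acceptor beads, 10 µg/mL apiece, read by AlphaScreen after 30 min at room temperature.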
# Pf growth 96h: Primary qHTS for delayed death inhibitors of the malarial parasite plastid, 96 hour incubation; P. falciparum luciferase reporter growth, 96 h; Potency, µM (top dose mostly 28.7 µM), for the others: at the highest dose activity change, negative = inhibition, usual class: inhibitors; actives 6.9% (n = 320,000); note: potency is the fitted concentration of half-maximal effect; % is set by controls: 0 for no effect and ±100 for the full control effect
#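 Cell-based qHTS: luciferase-tagged P. falciparum in erythrocytes (2% hematocrit, 0.05% parasitemia final) incubated with compounds for 96 hours, 37 C, 5% CO2; luciferase detection reagent then added and luminescence measured.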
# Pf growth 48h: Primary qHTS for delayed death inhibitors of the malarial parasite plastid, 48 hour incubation; actives 5.9% (n = 310,000); P. falciparum luciferase growth in erythrocytes, 48 h; Potency, µM (highest dose often 28.7 µM), for the others: at the top dose activity change, negative = inhibition, hits mostly inhibitors; note: potency is the fitted concentration of half-maximal effect; % is set by controls: 0 for no effect and ±100 for the full control effect
#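 Here the parasites carry a stable luciferase gene and grow inside erythrocytes in Albumax-based RPMI medium with compound for one erythrocytic cycle. Activity is scored as loss of luminescent signal.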
# HCV inhibitor: qHTS Assay for Inhibitors of Hepatitis C Virus (HCV). Huh7.5.1 HCVcc-Cre infection, luciferase reporter, 44 h. Potency, µM (titrated, usually from 41.8 µM), without a hit: at the top dose activity change, negative = inhibition, most hits filed as inhibitors. actives 3.4% (n = 340,000). AID 651820, 2012; note: potency is the fitted concentration of half-maximal effect; % is set by controls: 0 for no effect and ±100 for the full control effect
#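 After 44 h co-culture of compound, cells and HCVcc-Cre (~0.5 moi), substrate is added for 15 min at room temperature and luciferase measured over 15 sec. Cells were seeded at 1,000/well and pre-cultured 4 h.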
# Cycloheximide cs: Cycloheximide Counterscreen for Small Molecule Inhibitors of Shiga Toxin | cell reporter, cycloheximide protein synthesis inhibition counterscreen | max response, % | actives 12% (n = 300,000) | AID 2314, 2010; in the data active = max response mostly above about 13%, no sharp cut-off; inactive = mostly below about 14%; note: read at 38.3 µM for the half of the compounds with a filed dose; 0% is about no effect
# Shiga inhibitor: A qHTS for Small Molecule Inhibitors of Shiga Toxin; Vero cells, Shiga toxin protein synthesis inhibition reporter; inhibition, % at 38.7 µM; actives 9.2% (n = 290,000); AID 2315, 2010; in the data active = inhibition mostly above about 28%, no sharp cut-off; inactive = mostly below about 43%; note: 0% is about no effect
# Starred values were filed as active, the others as inactive; ? = inconclusive; . = not tested or not shown; [ ] = remark or other dose. Sampled rows, rich in hits. Any-hit rate of the full collection: about 21%. Unless noted, calls come from the whole dose curve; as a rule, active = well fitted curve in the direction sought with a large enough effect; inconclusive = small, poorly fitted or top-dose-only effect, or another doubt; inactive = no such curve, though single readings can be large; an effect the other way counts as inactive or inconclusive.
SMILES,AMA1 RON2 block,Pf growth 96h,Pf growth 48h,HCV inhibitor,Cycloheximide cs,Shiga inhibitor
COCCn1c(SCC(=O)c2cc(C)n(C)c2C)nc2ccccc2c1=O,-14.0%,-20.9%,50.7%,?,11.2*,38.8
Cc1ccc(S(=O)(=O)Cc2cn3cccnc3n2)cc1,10.9%,3.9%,-4.8%,10.6%,1.5,8.1
CC(=O)Nc1cccc(C(=O)OCC(=O)NC(C)c2ccc(F)cc2)c1 (stereo not drawn),-19.5%,45.7%,?,-20.7%,-1.8,20.3
CCNCCNC(=O)c1c(O)c2c([nH]c1=O)CCCC2,11.2%,12.5%,-15.0%,-10.8%,0.8,-14.2
COc1cc(NC(=O)c2cccs2)c(OC)cc1NC(=O)CCC(=O)Nc1ccc2ncccc2c1,-2.5%,?,?,-4.9%,-2.7,-3.7
O=C(Cc1nc2ccccc2[nH]1)c1ccc(Br)cc1,51.8%,1.65µM*,?,-17.4%,28.5*,76.5*
Cc1cc(=O)oc2cc(OCC(=O)NC3CCCCC3)ccc12,-2.3%,73.1%,38.5%,-11.7%,21.8*,5.7
NS(=O)(=O)c1ccc(NCCCn2ccnc2)c([N+](=O)[O-])c1,-9.7%,?,-4.3%,13.3%,-5.0,-6.1
COc1ccc(NC(=O)c2cc(Cl)ccc2Cl)c([N+](=O)[O-])c1,0.8%[11.6 µM],?,-15.9%,2.0%,-3.0,-6.3
CC(O)COc1ccc(/C(=N/O)c2ccccc2)cc1 (stereo not drawn),-2.3%,-8.7%,33.1%,21.9%,1.3,9.5
CCn1c(C)c(CS(=O)(=O)c2ccccc2)[nH]c1=O,1.0%,17.0%,-4.7%,-0.1%,34.5*,108.5
CCCCOc1ccc(CN2CCN(CCO)CC2)cc1,-1.4%,.,30.9%,-15.2%,28.6*,24.2
CCCCCCCNC(=O)C1(CC2CC(c3cccc(Br)c3)=NO2)CCN(C(=O)C2CCCC2)CC1 (stereo not drawn),-20.7%,9.28µM*,5.22µM*,4.7%,.,.
CC(C)c1ccc(OCC(=O)N2CCCCCC2)c(Br)c1,24.9%,8.0%,46.1%,-4.3%,24.6*,79.8*
CCC(C)(C)n1nnnc1C(c1cccs1)N1CCCCC1 (stereo not drawn),-7.6%,8.1%,-15.6%,-27.3%,-2.0,-7.5
COc1cc(C(=O)Nc2cc(C)ccn2)ccc1OCC(=O)N1CCOCC1,8.7%,63.5%,46.6%,-2.1%,41.6*,50.9*
CCCC(=O)N1CCC1(C)C(=O)Nc1cccc(F)c1 (stereo not drawn),11.3%,.,.,.,.,.
Cc1cccc(NC(=O)c2cc(Cl)sc2Cl)c1C,7.8%[2.32 µM],92.9%,47.1%,-2.4%,-2.0,-13.3
Cc1ccc(C)c(OCC(O)CNC2CCCC2)c1 (stereo not drawn),9.5%,?,?,-2.0%,-3.5,-4.5
Cc1ccc(S(=O)(=O)N(C)CCCC(=O)N2CCN(c3ccccn3)CC2)cc1,-13.2%,.,13.1µM*,?,-2.1,15.9
CCOC(=O)c1sc(=NC(=O)c2cccc(OC)c2)n(C)c1C,1.7%,1.8%,85.3%,-0.5%,36.4*,59.1*
COc1ccc(-c2cc(C3C4C=CCCC4(C)C(=O)N3Cc3ccccc3)ccc2F)cc1 (stereo not drawn),.,.,.,.,8.9,10.7
O=C1Nc2ccccc2-n2nnnc2C1N1CCN(C(=O)C2CCCO2)CC1 (stereo not drawn),-2.0%,.,.,.,.,.
Cc1cc(C)cc(NC(=O)CSc2nccn2Cc2ccco2)c1,-4.4%,3.5%,20.3%,20.1%,21.9*,45.1
Cn1cc(C(=O)C(=O)NC2CCCCC2)c2ccccc21,-8.5%,?,92.6%,?,33.4*,55.1*
COc1ccc(NCC(=O)N/N=C2\CCc3ccccc32)cc1,16.7%,?,?,-1.1%,29.4*,66.3*
